# Data taken from PubChem BioAssay (NCATS).
# Results filed as inconclusive are left out. Where a call stands in place of a potency, no number is given. A number with no mark means an inactive call. The source made the active and inactive calls. The call rests on the fitted dose curve; in most records, active means well fitted curve in the direction sought with a large enough effect; inconclusive means small, poorly fitted or top-dose-only effect, or another doubt; inactive means no such curve, though single readings can be large; an effect the other way counts as inactive or inconclusive.
# Key:
# [1] = molecular target: Rap guanine nucleotide exchange factor 4 (Homo sapiens) (UniProt Q8WZA2); assay: Confirmatory qHTS for agonist of cAMP-regulated guanine nucleotide exchange factor 4 (EPAC2) (AID 1645884);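 further: nucleotide exchange releases bodipy-GDP from Rap1 and this lowers its fluorescence; nearly all actives have a fitted effect of over 65% in size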; further: potency means the concentration at half of the fitted maximal effect
# Sequence of Rap guanine nucleotide exchange factor 4 (Homo sapiens) (Q8WZA2 whole entry, looked up): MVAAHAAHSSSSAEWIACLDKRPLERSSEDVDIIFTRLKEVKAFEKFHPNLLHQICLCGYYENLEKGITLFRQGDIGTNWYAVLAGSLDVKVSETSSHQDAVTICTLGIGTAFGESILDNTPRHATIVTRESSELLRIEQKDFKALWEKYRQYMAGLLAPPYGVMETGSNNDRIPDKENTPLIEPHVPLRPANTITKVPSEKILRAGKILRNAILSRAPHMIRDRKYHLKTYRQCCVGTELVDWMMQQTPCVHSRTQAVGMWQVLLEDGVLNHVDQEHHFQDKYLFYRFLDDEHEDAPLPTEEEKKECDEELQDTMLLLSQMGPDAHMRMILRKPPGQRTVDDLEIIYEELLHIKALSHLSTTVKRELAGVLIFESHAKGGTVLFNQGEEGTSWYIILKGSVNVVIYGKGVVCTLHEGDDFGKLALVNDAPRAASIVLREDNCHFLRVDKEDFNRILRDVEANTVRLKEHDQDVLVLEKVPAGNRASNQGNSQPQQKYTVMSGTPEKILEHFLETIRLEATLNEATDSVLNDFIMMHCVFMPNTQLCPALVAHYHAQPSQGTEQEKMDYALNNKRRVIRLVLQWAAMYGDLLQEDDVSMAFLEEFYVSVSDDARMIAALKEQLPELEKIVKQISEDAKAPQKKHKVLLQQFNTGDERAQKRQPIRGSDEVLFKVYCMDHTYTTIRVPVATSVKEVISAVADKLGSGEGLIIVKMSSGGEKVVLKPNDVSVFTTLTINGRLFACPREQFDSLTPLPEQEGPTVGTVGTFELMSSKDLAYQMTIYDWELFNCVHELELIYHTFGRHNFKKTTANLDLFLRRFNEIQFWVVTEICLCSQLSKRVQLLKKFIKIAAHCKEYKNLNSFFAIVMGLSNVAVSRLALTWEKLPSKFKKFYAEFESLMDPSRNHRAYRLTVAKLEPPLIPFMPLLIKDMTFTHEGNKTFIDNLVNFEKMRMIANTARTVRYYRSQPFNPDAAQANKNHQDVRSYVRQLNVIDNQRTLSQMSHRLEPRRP
# [2] = molecular target: Rap guanine nucleotide exchange factor 4 (Homo sapiens) (UniProt Q8WZA2); assay: Confirmatory qHTS for antagonist of cAMP-regulated guanine nucleotide exchange factor 4 (EPAC2) (AID 1645885); further: nearly all actives have a fitted effect of over 25% in size; further: potency means the concentration at half of the fitted maximal effect
# [3] = molecular target: Rap guanine nucleotide exchange factor 3 (Homo sapiens) (UniProt O95398); assay: Counterscreen qHTS for antagonist of cAMP-regulated guanine nucleotide exchange factor 3 (EPAC1) (AID 1645888);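 further: fluorescence loss as bound BODIPY-GDP is released from Rap1B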
# Sequence of Rap guanine nucleotide exchange factor 3 (Homo sapiens) (O95398 whole entry, looked up): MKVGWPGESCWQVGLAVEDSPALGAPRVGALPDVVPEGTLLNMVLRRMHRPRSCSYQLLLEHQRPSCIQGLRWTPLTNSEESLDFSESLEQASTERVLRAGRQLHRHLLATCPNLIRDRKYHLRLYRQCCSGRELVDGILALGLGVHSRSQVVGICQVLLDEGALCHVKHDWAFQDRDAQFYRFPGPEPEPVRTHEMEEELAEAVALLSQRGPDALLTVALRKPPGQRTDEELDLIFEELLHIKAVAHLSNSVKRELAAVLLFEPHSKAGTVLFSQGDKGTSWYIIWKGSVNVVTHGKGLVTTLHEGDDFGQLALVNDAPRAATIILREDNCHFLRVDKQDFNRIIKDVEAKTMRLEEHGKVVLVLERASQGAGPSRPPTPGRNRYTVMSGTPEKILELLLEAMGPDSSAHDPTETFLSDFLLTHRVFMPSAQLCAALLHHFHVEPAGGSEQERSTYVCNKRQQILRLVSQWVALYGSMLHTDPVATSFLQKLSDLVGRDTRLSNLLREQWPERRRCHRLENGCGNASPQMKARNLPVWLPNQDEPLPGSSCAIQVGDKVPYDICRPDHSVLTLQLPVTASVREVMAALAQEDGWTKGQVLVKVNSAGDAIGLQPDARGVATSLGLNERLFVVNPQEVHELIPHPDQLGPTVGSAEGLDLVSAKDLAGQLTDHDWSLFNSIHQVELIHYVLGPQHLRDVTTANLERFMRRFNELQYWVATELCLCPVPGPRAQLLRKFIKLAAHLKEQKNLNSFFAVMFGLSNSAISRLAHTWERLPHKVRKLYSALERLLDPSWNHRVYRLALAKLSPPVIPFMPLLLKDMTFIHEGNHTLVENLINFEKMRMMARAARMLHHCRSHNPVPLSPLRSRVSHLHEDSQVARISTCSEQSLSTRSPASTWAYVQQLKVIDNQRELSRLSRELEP
# Outline: (§1)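 Measured: fluorescence of BODIPY-GDP bound to Rap1B, which falls as exchange proceeds. Conditions include 50 uM competing GDP, 5 and 30 min reads, and a later cAMP challenge for antagonist detection.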
# [4] = molecular target: Rap guanine nucleotide exchange factor 3 (Homo sapiens) (UniProt O95398); assay: Counterscreen qHTS for agonist of cAMP-regulated guanine nucleotide exchange factor 3 (EPAC1) (AID 1645889); further: nearly all actives have a fitted effect of over 40% in size; further: potency means the concentration at half of the fitted maximal effect
# Outline: as §1
# [5] = molecular target: Tyrosyl-DNA phosphodiesterase 1 (Homo sapiens) (UniProt Q9NUW8); assay: Confirmation Assay for Inhibitors of Tyrosyl-DNA Phosphodiesterase (TDP1) (AID 489007); conditions: recombinant human TDP1 enzymatic activity, dose-response; further: potency means the concentration at half of the fitted maximal effect; nearly all actives have a fitted effect of over 40% in size
# Sequence of Tyrosyl-DNA phosphodiesterase 1 (Homo sapiens) (Q9NUW8 whole entry, looked up): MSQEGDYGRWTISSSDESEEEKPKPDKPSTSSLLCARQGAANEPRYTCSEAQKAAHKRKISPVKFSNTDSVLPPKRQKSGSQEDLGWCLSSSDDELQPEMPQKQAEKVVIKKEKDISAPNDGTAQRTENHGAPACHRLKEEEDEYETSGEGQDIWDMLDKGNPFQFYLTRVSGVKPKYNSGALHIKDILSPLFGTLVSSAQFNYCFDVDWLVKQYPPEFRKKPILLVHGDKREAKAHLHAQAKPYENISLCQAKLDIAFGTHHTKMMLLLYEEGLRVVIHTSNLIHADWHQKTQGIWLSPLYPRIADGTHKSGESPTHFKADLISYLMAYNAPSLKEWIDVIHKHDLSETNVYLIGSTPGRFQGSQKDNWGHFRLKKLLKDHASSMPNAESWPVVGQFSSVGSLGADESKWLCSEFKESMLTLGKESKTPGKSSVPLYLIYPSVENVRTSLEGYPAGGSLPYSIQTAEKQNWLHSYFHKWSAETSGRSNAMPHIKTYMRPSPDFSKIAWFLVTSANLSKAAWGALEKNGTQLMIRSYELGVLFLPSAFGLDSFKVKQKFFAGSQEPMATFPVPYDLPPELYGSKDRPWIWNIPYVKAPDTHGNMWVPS
# Outline: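 Loss of AlphaScreen signal reports Tdp1 cleavage of a dual-labelled DNA substrate. Conditions: 1 nM E. coli-derived enzyme, 15 nM substrate, 15 min compound preincubation, 5 min reaction, 10 min bead incubation, all at room temperature.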
smiles,measurement,setting,value
CCc1ccc(N=C2NC(=O)/C(=C/c3ccc(OCC(=O)O)c(OC)c3)S2)cc1,Potency,[1],inactive
same,Potency,[2],inactive
same,Potency,[3],inactive
Cc1ccc(NS(=O)(=O)c2cccc3cccnc23)c(Cl)c1,Potency,[1],inactive
same,Potency,[2],inactive
same,Potency,[3],inactive
same,Potency,[4],inactive
O=C(O)COc1ccccc1/C=N/Nc1ccc(S(=O)(=O)Nc2ccc(Cl)cc2)cc1[N+](=O)[O-],activation,[1],"1.99% [at 17.1 µM, percent relative to cAMP agonist control]"
same,Potency,[2],inactive
same,"activity change, negative = inhibition",[3],-8.36% [at 30.8 µM]
same,activation,[4],17.2% [at 30.8 µM]
CCOC(=O)c1c(CSc2ccccc2)n(C)c2cc(Br)c(OCC(O)CNC(CO)(CO)CO)cc12 (stereo not drawn),Potency,[1],89.1 µM (active)
same,Potency,[2],26.9 µM (active)
same,Potency,[3],inactive
same,Potency,[4],inactive
Cc1ccc(N2C(=O)c3ccccc3C2Nc2ccccc2F)nc1 (stereo not drawn),activation,[1],"11.4% [at 17.1 µM, percent relative to cAMP agonist control]"
same,Potency,[2],inactive
same,"activity change, negative = inhibition",[3],13.9% [at 30.8 µM]
CCOC(=O)C1(C)C=C(Nc2ccc(C(N)=O)cc2)C(=O)N1c1ccccc1 (stereo not drawn),Potency,[1],inactive
same,Potency,[2],10.7 µM (active)
same,Potency,[3],inactive
CCOc1cc(/C=C2\SC(=Nc3ccc(CC)cc3)NC2=O)ccc1OCC(=O)O,Potency,[1],inactive
same,Potency,[2],inactive
same,Potency,[3],inactive
same,Potency,[4],inactive
O=C(Nc1cc(S(=O)(=O)N2CCCCC2)ccc1O)c1ccccc1NS(=O)(=O)c1ccc(F)c(F)c1,Potency,[1],0.282 µM (active)
same,Potency,[2],inactive
same,"activity change, negative = inhibition",[3],-23% [at 30.8 µM]
O=C(Nc1cccc(C(F)(F)F)c1)C1Cc2c(-c3ccccc3)ccnc2O1 (stereo not drawn),activation,[1],"3.96% [at 17.1 µM, percent relative to cAMP agonist control]"
same,Potency,[2],inactive
same,"activity change, negative = inhibition",[3],-3.59% [at 30.8 µM]
CCc1ccc(N=C2NC(=O)/C(=C/c3ccc(OCC(=O)O)cc3)S2)cc1,activation,[1],"8.62% [at 17.1 µM, percent relative to cAMP agonist control]"
same,Potency,[2],inactive
same,"activity change, negative = inhibition",[3],-19.4% [at 30.8 µM]
same,activation,[4],14.2% [at 30.8 µM]
CCOC(=O)c1cc(-c2ccc(/C=C3/C(=O)N(c4ccc(C(=O)O)cc4)N=C3C)o2)ccc1Cl,Potency,[1],inactive
same,Potency,[2],inactive
same,Potency,[3],inactive
same,Potency,[4],inactive
N#C/C(=C\c1ccc(Sc2ccccc2)o1)c1nc2ccccc2[nH]1,Potency,[1],112 µM (active)
same,Potency,[2],inactive
same,Potency,[3],inactive
Oc1ccccc1N=Cc1c(O)ccc2ccccc12,activation,[1],"0% [at 17.1 µM, percent relative to cAMP agonist control]"
same,Potency,[2],inactive
same,"activity change, negative = inhibition",[3],-12% [at 30.8 µM]
Cc1nc(C)c(-c2csc(Nc3ccc(C(=O)O)c(O)c3)n2)s1,Potency,[1],inactive
same,Potency,[2],inactive
same,Potency,[3],inactive
COc1ccc(C(=O)c2ccc(Br)cc2)c(OC)c1OC,Potency,[1],inactive
same,Potency,[2],6.01 µM (active)
same,Potency,[3],inactive
same,Potency,[4],inactive
O=C(O)CC/C(=C\c1ccc(N2CCCC2)c([N+](=O)[O-])c1)c1nc2ccccc2s1,Potency,[1],inactive
same,Potency,[2],inactive
same,Potency,[3],inactive
same,Potency,[4],inactive
CC(=O)/C(=N\Nc1ccccc1)Sc1cccc2cccnc12,Potency,[2],84.9 µM (active)
same,Potency,[3],inactive
CCOC(=O)[C@H]1[C@H]2COc3ccc(C)cc3[C@@H]2N2C(=O)c3ccc(C)cc3NC(=O)[C@@]12C,Potency,[1],112 µM (active)
same,Potency,[3],inactive
O=C(c1cc(Cl)ccc1Cl)N1CCc2ccccc21,Potency,[2],33.8 µM (active)
same,Potency,[3],inactive
O=C(O)CC/C(=C\c1cccc(NC(=O)c2ccccc2Cl)c1)c1nc2ccccc2s1,Potency,[1],inactive
same,Potency,[2],inactive
same,Potency,[3],inactive
same,Potency,[4],inactive
COc1ccc2sc(N(Cc3cccnc3)C(=O)c3ccco3)nc2c1,Potency,[2],inactive
N=C1/C(=C\c2ccc(-c3cccc(C(=O)O)c3)o2)C(=O)N=C2SC=C(c3ccccc3)N12,Potency,[1],100 µM (active)
same,Potency,[3],inactive
same,Potency,[4],inactive
CN(C)c1ccc(/C=C(/C(=O)c2ccc(Cl)cc2Cl)n2cncn2)cc1,Potency,[1],112 µM (active)
same,Potency,[3],inactive
same,Potency,[4],70.8 µM (active)
O/N=C(/c1ccc(F)cc1)C1CC1c1c(F)cccc1Cl (stereo not drawn),Potency,[2],inactive
same,Potency,[3],inactive
Cc1cc(C(=O)CCC(=O)N2CCN(S(=O)(=O)c3ccccc3)CC2)c(C)s1,Potency,[1],112 µM (active)
same,Potency,[3],inactive
same,Potency,[4],inactive
O=c1oc2c(O)cccc2cc1-c1nc2ccccc2[nH]1,Potency,[2],inactive
same,"activity change, negative = inhibition",[3],-8.32% [at 30.8 µM]
Oc1ccc(Cl)cc1CNc1cccc2cccnc12,Potency,[2],inactive
same,Potency,[3],inactive
O=C(O)c1ccc(Nc2nc(-c3cc4ccccc4oc3=O)cs2)cc1O,Potency,[5],63.1 µM (active)
same,Potency,[1],inactive
same,Potency,[2],inactive
same,Potency,[3],inactive
Oc1ccc(Br)cc1CNc1cccc2cccnc12,Potency,[2],33.8 µM (active)
same,Potency,[3],inactive
